Several values for one entry are separate records, joined by “and”; a condition that tells them apart may be missing. Identical values can stand only once. Inconclusive results are not listed. A call without a number means that no potency is given here. More than one record can exist for a structure, and the calls need not agree. Activity calls are given as the source filed them. Calls follow the shape of the dose curve; as a rule, active = well fitted activation curve with a large enough effect in the repeat runs; inconclusive = weak or mixed curves; inactive = flat fitted curve, though single readings scatter.
Potency is read from the fitted curve at half-maximal effect.

The assay in a line: A CellTox Green Cytotoxicity Assay to monitor cytotoxicity in HepG2 cells - 8 hour (AID 1224890). Also: nearly all actives have a fitted effect of over 45% in size. The settings on record: CellTox Green fluorescence; series mostly up to 76.8 µM; cytotoxicity increase: at the top concentration. An excerpt: National Center for Advancing Translational Sciences [NCATS]
NIH Chemical Genomics Center [NCGC]
U.S. Environmental Protection Agency [EPA]
National Institutes of Environmental Health Sciences [NIEHS]
National Toxicology Program [NTP]
Cell-based models are critical for drug discovery. Determining the natural cytotoxic effects resulting from test compounds is an essential research activity. A CellTox Green Cytotoxicity Assay to monitor cytotoxicity in real time of continues cell culture during 40 hours of the compound treatment was used to screen Tox21 10K library compounds in HepG2 cells. CellTox Green Cytotoxicity Assay is a nonlytic, homogeneous, biofluorescent method to measure cytotoxicity in cell culture after experimental manipulation. The assay system uses a proprietary asymmetric cyanine dye that is excluded from viable cells but preferentially stains the dead cell's DNA. […] Viable cells produce no appreciable increases in fluorescence. Therefore, the fluorescence signal produced by the binding interaction with dead cell DNA is proportional to cytotoxicity.
The mixture of HepG2 cell suspension and reagents were dispensed at 600cells/6 ul/well in 1536-well tissue culture treated black solid bottom plates using a Multidrop dispenser. After the assay plates were incubated at a 37 C/5% CO2 incubator for 5 hours, 23 nL of compounds dissolved in DMSO, positive and negative controls was transferred to the assay plate by a pintool work station. The plates were incubated at 37 C for 40 hours. The fluorescence intensity were measured at 0h, 8h, 16h, 24h, 32h and 40h time points using ViewLux plate reader during compound treatment.
As to `O=C(/C=C/c1ccccc1)OCc1ccccc1`, the Potency entry is “inactive”.

On to `CN(C)c1nc(N(C)C)nc(N(C)C)n1`, for which the Potency result is “inactive”.

In the case of `O=S(=O)(O)c1ccc(O)cc1`, the Potency result was “inactive”.

Turning to `Nc1ncnc2nc[nH]c12`, the Potency result was “inactive”.

With `O=C(OCc1ccccc1)c1ccccc1O`, the Potency entry is “inactive”.

With `Cc1ccc(C)c(O)c1C`, the Potency result is “inactive”.

As for `OC(CCl)CCl`, the Potency entry was “inactive”.

Consider `CNCCCC12CCC(c3ccccc31)c1ccccc12`, for which the “cytotoxicity increase” value was 26.8% [at 35.3 µM] (inactive).

On to `COc1ccc(OC)c(C(O)CNC(=O)CN)c1` (stereo not given), for which the Potency entry is “inactive”.

Regarding `COC(=O)c1ccccc1`, the Potency entry was “inactive”.

Take `CN1C(C(=O)Nc2ccccn2)=C(O)c2ccccc2S1(=O)=O`: the Potency entry is “inactive”.

In the case of `CCCCCCCCCCCO`, the Potency entry is “inactive”.

With `CC1=CC2C3CC(C=C3C)C2C1` (stereo not given), the Potency entry was “inactive and 38.9 µM (active)”.

On to `CC(C)(C)NC(=O)[C@H]1CC[C@H]2[C@@H]3CC[C@H]4NC(=O)C=C[C@]4(C)[C@H]3CC[C@]12C`, for which the Potency entry is “inactive”.

For the compound `c1ccncc1`, the Potency entry is “inactive”.

In the case of `C#C[C@]1(O)CC[C@H]2[C@@H]3CCC4=Cc5oncc5C[C@]4(C)[C@H]3CC[C@@]21C`, the Potency entry was “inactive”.

As for `COC(=O)CCC(=O)OC`, the Potency entry is “inactive”.

In the case of `COC(C)COC(C)COC(C)CO` (stereo not given), the Potency result is “inactive”.

`c1ccc2c(c1)Oc1ccccc1S2`: the Potency result was “inactive”.

For the compound `OC[C@H]1O[C@@H]2O[C@H]3[C@H](O)[C@@H](O)[C@@H](O[C@H]4[C@H](O)[C@@H](O)[C@@H](O[C@H]5[C@H](O)[C@@H](O)[C@@H](O[C@H]6[C@H](O)[C@@H](O)[C@@H](O[C@H]7[C@H](O)[C@@H](O)[C@@H](O[C@H]8[C@H](O)[C@@H](O)[C@@H](O[C@H]1[C@H](O)[C@H]2O)O[C@@H]8CO)O[C@@H]7CO)O[C@@H]6CO)O[C@@H]5CO)O[C@@H]4CO)O[C@@H]3CO`, the Potency result is “inactive”.

Turning to `O=C1c2cccc(O)c2C(=O)c2c(O)cccc21`, the Potency result is “inactive”.

As to `O=P(O)(O)O`, the Potency entry was “inactive”.

As to `CN(C)CCN(Cc1cccs1)c1ccccn1`, the Potency result was “inactive”.

As to `c1cc(N(CC2CO2)CC2CO2)ccc1OCC1CO1` (stereo not given), the Potency result was “inactive”.

`O=CCc1ccccc1`: the Potency entry was “inactive”.

As for `COc1cccc2c1C(=O)c1c(O)c3c(c(O)c1C2=O)C[C@@](O)(C(=O)CO)C[C@@H]3O[C@H]1C[C@H](N)[C@H](O)[C@H](C)O1`, the “cytotoxicity increase” value was 3.64% [at 35.3 µM] (inactive).

As to `CCCCCCCCCC(=O)OC`, the Potency entry is “inactive”.

As for `CC(C(=O)O)c1cccc(C(=O)c2ccccc2)c1` (stereo not given), the Potency entry is “inactive”.

Regarding `Cc1cccc(N(C)C(=S)Oc2ccc3ccccc3c2)c1`, the Potency result was “inactive”.

As for `c1ccc2cc(Nc3ccc(Nc4ccc5ccccc5c4)cc3)ccc2c1`, the Potency result is “inactive”.

In the case of `Cc1cccc([N+](=O)[O-])c1C`, the Potency entry was “inactive”.

For the compound `O=C(Nc1ccc([N+](=O)[O-])cc1Cl)c1cc(Cl)ccc1O`, the Potency result was “inactive”.

Take `Cc1cccc(C(=O)O)c1`: the Potency result is “inactive”.

For the compound `CCCCC(CC)COCC1CO1` (stereo not given), the Potency result is “inactive”.

Take `CC(C)=CCC/C(C)=C\CO`: the Potency result was “inactive”.

With `OC1CCCCCCCCCCC1`, the Potency was 43.6 µM (active).

Consider `CCC(C)CO` (stereo not given), for which the Potency result is “inactive and 49 µM (active)”.

Take `NC=O`: the Potency entry was “inactive”.

Regarding `O=C(c1ccccc1)c1ccc(O)cc1O`, the Potency result is “inactive”.

Take `CCC(C)(O)CCCC(C)C` (stereo not given): the Potency result is “inactive”.
